TDP1 cell noCPT = qHTS for Inhibitors of human tyrosyl-DNA phosphodiesterase 1 (TDP1): qHTS in cells in absence of CPT. 15% of 420,000 active. DT40 Tdp1-/- hTDP1 cells, no CPT, ATP luminescence, 48 h. Potency, µM (series often up to 46.2 µM), inactives show top-dose activity change, negative = growth inhibition, most hits filed as inhibitors; note: potency is the fitted concentration of half-maximal effect; % is set by controls: 0 for no effect and ±100 for the full control effect; nearly all actives have a fitted effect of over 55% in size
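Cells were dispensed at 400 per well, compounds added by pin tool, plates incubated ≥48 hr at 37 °C, then CellTiter-Glo added for 30 min at room temperature before luminescence reading. Line: DT40 Tdp1-/- complemented with hTDP1; camptothecin omitted.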
IL1B secr inh = blocks inflammasome-driven IL-1 beta release; THP-1 LPS/ATP IL-1B secretion, AlphaLISA, 16 h; active compounds read low; activity change, % at 57.5 µM; 4.7% of 360,000 active; in the data active = activity change below about -50%; inconclusive = mostly about -30% to -49%; note: % is set by controls: 0 for no effect and ±100 for the full control effect
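THP-1 cells pretreated 1 hr with compounds (up to 57.5 uM final), then stimulated with LPS (250 ng/mL final) plus ATP (1.25 mM final); secreted IL-1B measured by AlphaLISA after 16 hr, decreased signal indicating inhibition.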
ASM inhibitor = blocks human secretory acid sphingomyelinase | P17405 | placental ASM, HMU-PC fluorogenic substrate, 60 min | Potency, µM (series often up to 57.5 µM), inactives show top-dose activity change, negative = inhibition, most hits filed as inhibitors | 0.006% of 340,000 active | AID 504937; note: potency is the fitted concentration of half-maximal effect
Target sequence (P17405 47-631 limits assumed): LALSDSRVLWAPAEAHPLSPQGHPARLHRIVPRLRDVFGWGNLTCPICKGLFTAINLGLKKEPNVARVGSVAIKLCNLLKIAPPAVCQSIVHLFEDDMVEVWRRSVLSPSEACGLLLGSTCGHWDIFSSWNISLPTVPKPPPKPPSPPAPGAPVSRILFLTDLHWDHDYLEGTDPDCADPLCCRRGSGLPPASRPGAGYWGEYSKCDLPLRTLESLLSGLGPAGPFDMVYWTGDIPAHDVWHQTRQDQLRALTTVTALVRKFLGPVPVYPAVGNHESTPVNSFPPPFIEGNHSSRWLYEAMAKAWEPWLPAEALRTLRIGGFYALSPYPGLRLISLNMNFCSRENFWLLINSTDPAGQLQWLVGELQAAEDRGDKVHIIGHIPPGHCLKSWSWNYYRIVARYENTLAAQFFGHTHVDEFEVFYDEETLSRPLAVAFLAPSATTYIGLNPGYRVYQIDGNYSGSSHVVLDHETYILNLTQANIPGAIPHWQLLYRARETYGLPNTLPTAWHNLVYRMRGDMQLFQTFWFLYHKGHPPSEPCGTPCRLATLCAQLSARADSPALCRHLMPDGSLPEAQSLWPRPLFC
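qHTS format. ASM enzyme prepared from human placenta hydrolyses the fluorogenic substrate HMU-PC0 (9 uM final) over 60 min at 37 °C after a 10 min compound preincubation.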
TGFb SMAD3 inh = blocks TGF-b signaling; HepG2 CAGA-GFP TGF-b/SMAD3 reporter, GFP fluorescence, 18 h; TGF-beta stimulated, 500 pg/mL final; Potency, µM (top dose mostly 46.1 µM), for the others: at the top dose activity, negative = inhibition, usual class: inhibitors; 1.2% of 410,000 active; AID 588855; note: potency is the fitted concentration of half-maximal effect; % is set by controls: 0 for no effect and ±100 for the full control effect; nearly all actives have a fitted effect of over 65% in size
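HEPG2 CAGA-GFP cells (1000/well, DMEM with 1% FBS) were pre-incubated 2 h at 37 degrees C, given compound by pin tool, then stimulated with TGF-beta at 500 pg/mL final for 18 h before per-cell GFP fluorescence imaging.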
DT40 TDP1 CPT = DT40-hTDP1 cell growth loss with CPT; chicken DT40 Tdp1-/-;hTDP1 cells + 20 nM CPT, ATP luminescence, 48 h; Potency, µM (titrated, usually from 46.2 µM), without a hit: top-dose activity change, negative = growth inhibition, actives largely listed as inhibitors; 12% of 420,000 active; AID 686979; note: potency is the fitted concentration of half-maximal effect; % is set by controls: 0 for no effect and ±100 for the full control effect; nearly all actives have a fitted effect of over 55% in size
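Chicken DT40 Tdp1-/- cells complemented with human TDP1, 400 cells/well, exposed to compounds plus 20 nM camptothecin for at least 48 h at 37 C; viability read as ATP content by CellTiter-Glo luminescence.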
HepG2 tox = counter-screen for TGF-b inhibitors: cytotoxicity in HepG2 cells; HepG2 CAGA-GFP viability, ATP luminescence, 18 h; Potency, µM (doses to about 46.1 µM), inactives show at the highest dose activity change, negative = cytotoxicity, actives largely listed as cytotoxic; 0.76% of 410,000 active; note: potency is the fitted concentration of half-maximal effect
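HepG2 CAGA-GFP cells (1000/well, DMEM with 1% FBS) received compound, then TGF-beta at 500 pg/mL final, and were incubated 18 hours at 37 degrees C. Viability was read by CellTiter-Glo luminescence. Media-only wells were set as complete cell-killing and DMSO as no toxicity.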
* marks the source's active call; other numbers are inactive results; i = inactive; u = inconclusive; x = no result shown; [ ] = another dose, or the depositor's remark. Compounds with a hit are over-represented: about 19% of the library has one in this group of screens. Unless noted, calls come from the whole dose curve; as a rule, active = well fitted curve in the direction sought with a large enough effect; inconclusive = small, poorly fitted or top-dose-only effect, or another doubt; inactive = no such curve, though single readings can be large; an effect the other way counts as inactive or inconclusive.

SMILES	TDP1 cell noCPT	IL1B secr inh	ASM inhibitor	TGFb SMAD3 inh	DT40 TDP1 CPT	HepG2 tox
COc1ccc(NC(=O)c2ccc3c(c2)CCN3S(=O)(=O)c2ccccc2)cc1	u	-56.1*	-6.1%	0.8%	u	-14.8%
O=c1c2sc3ccccc3c2n(Cc2cccc(C(F)(F)F)c2)c(=O)n1-c1ccccc1	13µM*	x	x	-21.9%	u	-24.2%
CC(=O)Nc1cc(-c2cccc(C(=O)N(C)C)c2)cn2c(-c3cccc(C(=O)N(C)C)c3)cnc12	u	-4.2	x	23.7%	u	-44.5%
COc1ccccc1C(=O)Nc1nnc([C@@H]2C[C@H](O)[C@@H](CO)O2)s1	-10.6%	-3.4	x	26.9%	-4.1%	-6.2%
COc1ccc(C(=O)COC(=O)c2c(-c3ccccc3)noc2C)c(OC)c1	u	21.1	2.6%	22.7%	9.9%	22.3%
O=S1(=O)CC(N2CCN(CC3CC3)CC2)CN1Cc1ccccc1 (stereo not drawn)	-24.7%	0.0	x	-6.3%	u	-11.9%
Cc1cccc(S(=O)(=O)c2cn(Cc3ccccc3)c3cc(N4CCCCC4)c(F)cc3c2=O)c1	u	x	x	0.8%	u	0.9%
CCCCOc1ccc(N(CC(=O)NCc2ccccc2)C(=O)c2csnn2)cc1	16.4µM*	-8.7	-4.9%	-4.3%	u	2.4%
Cn1ccc2c(-c3ccc(C(C)(C)C)cc3)cc3c(c21)C1CCC3O1 (stereo not drawn)	23.1µM*	8.1	x	11.2µM*	u	-39.2%
O=S(=O)(NCCS(=O)(=O)N1CCN(c2ccc(F)cc2)CC1)c1ccccc1	u	-6.3	x	8.3%	u	-10.9%
O=C(Nc1ccc2c(c1)OCCO2)c1ccc(Br)cc1	u	u	-1.0%	-12.6%	u	-16.6%
O=C(CCCN1C(=O)S/C(=C\C=C\c2ccccc2)C1=O)Nc1ccc(O)cc1	u	-77.5*	-1.6%	0.0%	u	-12.1%
CC(NC(=S)NCc1ccc(F)cc1)C12CC3CC(CC(C3)C1)C2 (stereo not drawn)	14.6µM*	-84.0*	-0.6%	u	u	-10.9%
CC(C)OCCCNC(=S)Nc1ccc(S(N)(=O)=O)cc1	u	10.2	4.3%	5.3%	23.1µM*	7.3%
Cc1cccc(-n2cnc3cc(C(=O)N4CCc5ccccc54)ccc32)c1	u	-77.0*	-5.1%	u	-12.7%	-11.1%
O=C(N/N=C/c1ccc([N+](=O)[O-])s1)c1ccncc1	6.51µM*	-98.2*	-5.5%	u	6.51µM*	12.6µM*
C/C(=N/NC(=O)c1cc(-c2ccccc2)nc2c(Cl)cccc12)c1cccnc1	-27.8%	-0.8	-5.0%	-22.4%	10.1%	-52.0%
CCOCCCN(C(=O)Cn1nnc(-c2ccc(OC)c(OC)c2)n1)C(C(=O)NCC1CCCO1)c1ccc(F)cc1 (stereo not drawn)	u	-28.5	-2.3%[11.5 µM]	u	u	-3.4%
CCc1nc2nc(C)c(NS(=O)(=O)c3ccc(Cl)cc3)c(=O)n2[nH]1	4.0%	29.6	-7.3%	-0.7%	6.5%	-10.5%
CN1CCN(c2nc3c(S(=O)(=O)c4ccc(Br)cc4)nnn3c3ccsc23)CC1	u	x	x	-0.5%	u	-20.1%
Cc1nc(-c2cccc(NS(C)(=O)=O)c2)cs1	6.4%	-18.0	-1.2%	-7.6%	11.2%	-1.9%
O=C(COc1coc(CN2CCc3ccccc32)cc1=O)Nc1cccc(F)c1	-11.4%	6.8	-0.5%	-4.6%	-18.5%	0.8%
CCN(CC)C(=O)[C@H]1C[C@H](CC(=O)NCCC2=CCCCC2)C(=O)N2CCc3c([nH]c4ccc(Cl)cc34)[C@]12C	20.6µM*	-54.1*	-23.3%	u	16.4µM*	-4.5%
COc1ccc2nc(NC3=NC(c4ccccc4)CC(=O)N3)nc(C)c2c1 (stereo not drawn)	13µM*	14.8	20.5%	-27.4%	u	-37.9%
CC1=C(/C=C/C(C)=C/C=C/C(C)=C/C(=O)O)C(C)(C)CCC1O (stereo not drawn)	20.6µM*	x	x	x	25.9µM*	x
SMILES	TDP1 cell noCPT	IL1B secr inh	ASM inhibitor	TGFb SMAD3 inh	DT40 TDP1 CPT	HepG2 tox
O=C(COc1ccccc1[N+](=O)[O-])N1CCC(c2nc3ccccc3o2)CC1	18.4µM*	x	x	-16.8%	u	-17.9%
Cn1ncc2c(N3CCN(c4ccccc4Cl)CC3)ncnc21	20.6µM*	x	x	-0.8%	u	-15.6%
CCCCNC(=O)C1CC(c2c(Cl)cccc2Cl)=NO1 (stereo not drawn)	9.2µM*	19.6	2.0%	-4.4%	9.2µM*	2.0%
C/C=C/c1ccc(OCC(O)CN(C)Cc2ccc(SC)cc2)c(OC)c1 (stereo not drawn)	23.1µM*	u	-7.4%	u	u	-116.8%
O=C(NCc1ccc(F)cc1)c1ccc2oc(=O)n(Cc3ccccc3)c2c1	u	x	x	-11.6%	u	-7.7%
C=CCNc1nc(-c2sc(NC(=O)CC)nc2C)cs1	u	u	5.8%	-7.5%	u	1.9%
CS(=O)(=O)c1ccc([C@@H](O)[C@@H](COC(=O)CN)NC(=O)C(Cl)Cl)cc1	3.76µM*	x	x	x	6.68µM*	x
CN(C)c1ccc(/C=C/c2c(Cl)cnc3ccccc23)cc1	11.2µM*	x	x	-31.7%	11.2µM*	-36.8%
COc1ccc(C2=NS(=O)(=O)N(C)C(C(=O)NC3CCCCC3)=C2)cc1OC	18.4µM*	1.8	-0.9%	-0.8%	9.2µM*	-24.3%
COc1ccc([C@@]23Oc4cc(OC)cc(OC)c4[C@]2(O)[C@H](O)[C@H](C(=O)N(C)C)[C@H]3c2ccccc2)cc1	0.0092µM*	-2.6	-2.1%	-114.6%	0.0073µM*	-3.7%
Cc1ccc(NC(=O)c2sc3ncnc(N4CCN(c5ccccn5)CC4)c3c2C)c(C)c1	18.4µM*	u	-9.0%	-13.3%	u	-24.1%
O=C(CN1CCN(CC(=O)Nc2ccccc2Cl)CC1)NCC1(N2CCCCC2)CCCCC1	20.6µM*	-7.9	4.8%	-0.8%	u	-11.4%
Cn1cnnc1Sc1ccc(CN2CCOc3ccc(C4=CCCCC4)cc3C2)o1	u	x	x	x	-1.2%[9.04 µM]	x
CCOC(=O)c1c(NC(=O)C2COc3ccccc3O2)sc(C(C)=O)c1C (stereo not drawn)	6.51µM*	-15.0	-2.4%	u	7.31µM*	-5.1%
Cc1ccc(-n2nnc3c(=O)n(Cc4ccccn4)cnc32)cc1C	-18.0%	-2.4	-1.4%	0.4%	2.8%	13.4%
O=C(/C(=C/O)N=Nc1ccccc1)c1ccc(Cl)cc1	u	-101.7*	-7.1%	-23.8%	u	-15.3%
N/C(=N\OC(=O)c1cccc(Cn2cc(C(F)(F)F)ccc2=O)c1)c1ccccc1	-21.0%	0.0	-2.1%	u	-3.7%	-37.4%
